# POLH inh: inhibitors of human DNA polymerase eta. Q9Y253. recombinant Pol eta, fluorescent DNA replication assay. Potency, µM (highest dose often 114 µM), for inactives: at the top dose activity change, negative = inhibition, usual class: inhibitors. 1.2% of 390,000 active. AID 588591; further: on the % scale 0 is the no-effect control and ±100 the full control effect
#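 Fluorescent replication assay: 50 nM final substrate added after a 15 min room-temperature compound preincubation with 10 nM enzyme. Signal taken at 0 min and again at 10 min.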
# Pol iota inh: inhibitors of human DNA polymerase iota; Q9UNA4; 1% of 390,000 active; AID 588590; Pol iota fluorescent replication assay, 10 min; Potency, µM (top dose mostly 115 µM), for the others: at the top dose activity, negative = inhibition, hits mostly inhibitors
# Target sequence (Q9UNA4 whole entry, looked up): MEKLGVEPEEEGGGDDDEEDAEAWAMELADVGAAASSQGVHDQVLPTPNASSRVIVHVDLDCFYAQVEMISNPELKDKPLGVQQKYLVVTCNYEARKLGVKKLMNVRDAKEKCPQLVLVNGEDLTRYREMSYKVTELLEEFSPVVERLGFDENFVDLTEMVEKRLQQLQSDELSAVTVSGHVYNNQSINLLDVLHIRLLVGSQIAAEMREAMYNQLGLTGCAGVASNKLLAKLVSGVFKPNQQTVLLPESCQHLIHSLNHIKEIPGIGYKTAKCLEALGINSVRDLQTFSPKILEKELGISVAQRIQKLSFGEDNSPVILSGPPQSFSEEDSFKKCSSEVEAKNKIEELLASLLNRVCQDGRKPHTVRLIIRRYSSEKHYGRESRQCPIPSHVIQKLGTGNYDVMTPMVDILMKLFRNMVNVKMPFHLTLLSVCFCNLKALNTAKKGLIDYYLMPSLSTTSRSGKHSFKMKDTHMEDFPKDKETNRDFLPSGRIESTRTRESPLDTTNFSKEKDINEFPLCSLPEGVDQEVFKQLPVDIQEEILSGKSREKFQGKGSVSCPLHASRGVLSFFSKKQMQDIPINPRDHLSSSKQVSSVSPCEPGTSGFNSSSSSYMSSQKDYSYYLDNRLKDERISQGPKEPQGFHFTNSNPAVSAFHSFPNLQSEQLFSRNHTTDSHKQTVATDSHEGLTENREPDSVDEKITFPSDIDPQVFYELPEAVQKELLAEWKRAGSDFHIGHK
#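 Fluorescent replication assay read twice, at 0 min and 10 min after adding 50 nM (final) substrate. Enzyme (10 nM) and compounds were first incubated 15 min at room temperature; enzyme-free buffer wells were negative controls.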
# WRN helicase inh: blocks human WRN helicase; Q14191; WRN helicase unwinding, fluorescent forked duplex, kinetic; Potency, µM (series often up to 114 µM), inactives show at the top dose activity change, negative = inhibition, usual class: inhibitors; 0.46% of 360,000 active; AID 651768; further: on the % scale 0 is the no-effect control and ±100 the full control effect; nearly all actives have a fitted effect of over 55% in size
#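 Screening of the MLSMR collection measured strand separation of a quenched forked DNA duplex (100 nM) by 20 nM WRN with 2 mM ATP, all final. Compounds were preincubated with enzyme 15 min at room temperature.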
# Pol beta inh: blocks human DNA polymerase beta activity | P06746 | Pol beta primer extension/strand displacement, fluorescence kinetic | Potency, µM (doses to about 114 µM), for inactives: at the highest dose activity change, negative = inhibition, usual class: inhibitors | 1.3% of 340,000 active; further: on the % scale 0 is the no-effect control and ±100 the full control effect
#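 Kinetic readout of DNA synthesis with strand displacement by Pol beta. Compound and 10 nM enzyme sit 15 min at room temperature; 50 nM substrate starts the reaction, read immediately and at 10 min.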
# FEN1 inh: inhibitors of human flap endonuclease 1; Recombinant FEN1 flap cleavage, fluorescence, 15 min; Potency, µM (titrated, usually from 114 µM), without a hit: top-dose activity change, negative = inhibition, hits mostly inhibitors; AID 588795; P39748; 0.35% of 390,000 active; further: on the % scale 0 is the no-effect control and ±100 the full control effect; nearly all actives have a fitted effect of over 65% in size
#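 FEN1 at 10 nM, compound pretreatment for 15 min (room temperature), 50 nM final substrate to initiate; endpoint reads at 0 and 15 min; DMSO-only plates used as vehicle background.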
# POLK inh: inhibitors of human DNA polymerase kappa; Q9UBT6; purified Pol kappa, fluorescent DNA synthesis assay, 10 min; Potency, µM (top dose mostly 107 µM), for the others: at the highest dose activity, negative = inhibition, actives largely listed as inhibitors; 0.53% of 400,000 active; AID 588579; further: on the % scale 0 is the no-effect control and ±100 the full control effect
#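 Readout: fluorescence, taken kinetically at 0 and 10 min. Conditions: 10 nM Pol kappa, 15 min RT compound preincubation, 50 nM substrate final. Controls: enzyme-free buffer wells.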
# An asterisk follows results filed as active; ? = inconclusive; / = no result shown; [ ] = dose if it differs, or a comment. Only some compounds are listed: those with a hit (about 2.4% of all), similar ones and a draw of the others. The call rests on the fitted dose curve; in most records, active means well fitted curve in the direction sought with a large enough effect; inconclusive means small, poorly fitted or top-dose-only effect, or another doubt; inactive means no such curve, though single readings can be large; an effect the other way counts as inactive or inconclusive. Potency means the concentration at half of the fitted maximal effect.
SMILES,POLH inh,Pol iota inh,WRN helicase inh,Pol beta inh,FEN1 inh,POLK inh
CC(C)S(=O)(=O)N1CCN(c2nc(-c3cccs3)nc3ccccc23)CC1,/,2.1%,/,/,-5.6%,-20.8%
CC(C)(C)C1CCc2c(sc(NC(=O)C3CC=CCC3C(=O)O)c2C#N)C1 (stereo unspecified),?,6.1%,-29.2%[57.1 µM],70.8µM*,-0.1%,-14.5%
O=C1NN(c2ccccc2)C(=O)C1=Cc1ccccc1O,7.5%,/,1.8%,/,/,/
Cc1ccc(-c2nn3c(C)nnc3s2)cc1NC(=O)c1ccc(-c2ccc(Cl)cc2Cl)o1,?,?,?,3.98µM*,56.2µM*,?
O=C(CSc1nncc2ccccc12)Nc1cccc(C(=O)O)c1,-22.0%,?,-3.1%,19.5%,3.0%,-0.2%
Nc1cc2nsnc2cc1Br,3.55µM*,3.55µM*,?,?,?,-19.0%
CCOc1ccccc1/C=N/NC(=O)c1c(C)nc2ccc(Br)cn12,-3.5%,-8.4%,1.5%,17.8%,-2.7%,1.4%
CC(C)c1cccc(NC(=O)COC(=O)c2ccccc2OCc2cccc(Br)c2)c1,/,-5.0%,/,/,-21.3%,-9.7%
CC1=C/C(=C\c2ccc(N(C)C)cc2)c2ccccc21,/,-6.3%,/,/,-3.1%,-10.0%
Cc1oc(C)c2c(=O)cc(-c3ccc4c(c3)OCO4)cc(OC(=O)c3ccccc3Br)c12,?,?,/,?,-15.7%,?
C/C=C(\C)C(=O)OC1CC(C)(C)C[C@H]2C3=CC[C@@H]4[C@@]5(C)CCC(O[C@@H]6O[C@@H](C(=O)O)[C@@H](O)C(O[C@@H]7OC[C@H](O)[C@@H](O)[C@@H]7O[C@@H]7OC(CO)C(O)[C@@H](O)[C@@H]7O)C6O[C@@H]6OC(CO)C(O)C(O)C6O)[C@@](C)(CO)[C@@H]5CC[C@]4(C)[C@]3(C)CC(O)[C@@]12CO (stereo partly specified),?,12.6µM*,-12.4%,/,-12.6%,-22.1%
CCOc1ccc(/C=C/c2ccc3ccccc3[n+]2C)cc1OCC,/,?,/,/,?,44.7µM*
COC(=O)CCCC1=CC2=CC(=O)C(C)(OC(=O)c3cccs3)C(=O)C2=CN1Cc1ccc2c(c1)OCO2 (stereo unspecified),?,31.6µM*,-6.7%[11.6 µM],50.1µM*,1.3%,-35.5%
CCOc1ccc(NC(=O)c2nnn(-c3ccc(F)c(Cl)c3)c2C)cc1,-15.4%,33.2%,/,-14.6%,2.0%,-5.6%
O=C1CCCc2oc3ccc(NS(=O)(=O)c4cccc5cccnc45)cc3c21,89.1µM*,?,-6.6%[11.6 µM],-18.2%,-6.8%,-16.0%
Cc1cccc2c(N=O)c(O)[nH]c12,35.5µM*,-20.9%,-11.3%,-5.6%,2.0%,-20.8%
Cc1cccc(-n2nnnc2S(C)(=O)=O)c1,5.2%,?,/,-1.4%,9.9%,-8.2%[60.1 µM]
COc1cc(OC)cc(N2C(=O)CC(N3CCC(C(=O)N4CCCCC4)CC3)C2=O)c1 (stereo unspecified),?,?,-16.3%,20µM*,-0.7%,-40.8%
COc1ccc(N(Cc2ccccc2)C(=O)c2nc(S(C)(=O)=O)ncc2Cl)cc1,-1.0%,-15.4%,/,-6.0%,9.3%,-13.7%
O=c1cc(C(F)F)oc2c1ccc1ccccc12,-3.3%,-17.1%,-2.7%,12.9%,-8.7%,-8.9%
Cc1nc(CC(=O)NNS(=O)(=O)c2ccc3ccccc3c2)cs1,-27.8%,1.6%,1.5%,-2.4%,4.4%,-0.1%
O=C(O)CCC(=O)N1N=C(c2ccco2)CC1c1ccco1 (stereo unspecified),?,50.1µM*,-2.4%[11.6 µM],8.5%,-2.3%,?
Cc1ccc(CNC(=O)CSc2nc(=O)n3ccccc3n2)cc1,-18.4%,29.1%,-8.2%,/,-2.9%,3.2%
N#C/C(=C\c1ccc(/C=C(/C#N)c2nn(CCO)c(N)c2C#N)cc1)c1nn(CCO)c(N)c1C#N,-9.3%,-5.2%,56.2µM*,1.8%,?,-11.7%
CCN(CC)c1ccc(/C=C2\C(=O)N(c3nnc(C)c(=O)[nH]3)N=C2C)cc1,?,3.16µM*,-11.6%[11.6 µM],39.2%,-9.9%,-4.0%
SMILES,POLH inh,Pol iota inh,WRN helicase inh,Pol beta inh,FEN1 inh,POLK inh
COc1cc(-c2nn3c(-c4ccco4)nnc3s2)cc(OC)c1OC,/,/,/,15.0%,/,/
CCOC(=O)C1=C(C)Nc2ccccc2N/C1=N\S(=O)(=O)c1ccc(Cl)cc1,-12.4%,8.7%,0.9%,/,3.6%,-4.3%
CCN(CC)CCN1C(=O)c2ccccc2NC1c1ccc(OC)c(COc2ccc(NC(C)=O)cc2)c1 (stereo unspecified),/,4.2%,/,/,-18.8%,-9.2%
NC(CSC(c1ccccc1)(c1ccccc1)c1ccc2c(c1)OCO2)C(=O)O (stereo unspecified),35.5µM*,/,-5.5%[11.6 µM],/,/,/
Cc1nc(-c2ccncc2)sc1C(=O)Nc1ccc(Br)cc1,-18.6%,42.3%,-4.3%,15.8µM*,15.9%,-7.2%
Clc1ccc(-c2nnc3sc(Cc4cccs4)nn23)c(Cl)c1,-17.2%,12.5%,-2.7%,?,-1.7%,-13.4%
Cn1c(=O)[nH]c(=O)c2c1nc1n2CCN1c1ccccc1,-2.3%,79.4µM*,/,7.5%,-0.3%,?
CCc1nnc(NS(=O)(=O)c2ccc(NC(=S)NC(=O)/C=C/c3ccccc3)cc2)s1,70.8µM*,?,?,-8.7%,0.6%,-21.1%
CC[C@H](C)C1NC(=O)[C@H](CC(=O)O)NC(=O)c2cc([N+](=O)[O-])cc(I)c2NCCC(C(N)=O)NC1=O (stereo partly specified),25.1µM*,?,-16.4%[57.1 µM],0.9%,-4.3%,79.4µM*
N#CC(C#N)=C1C=CC=CN1/C(=C\c1ccco1)C(=O)c1ccc(Cl)cc1,-12.7%,?,22.4µM*,0.8%,-13.6%,-19.4%
CC(=O)NCCCN(Cc1ccc(Cl)c(Cl)c1)c1ccc(Br)cn1,/,-0.5%,/,/,?,-8.6%
N#C/C(=C\c1c(Oc2ccc(Br)cc2)nc2ccccn2c1=O)c1nc2ccccc2s1,6.0%,12.6µM*,/,-4.4%,?,79.4µM*
Cc1cc(C)n2nc(C(=O)OCC(=O)c3cc(C)n(CC4CCCO4)c3C)nc2n1 (stereo unspecified),-8.7%,62.7%,0.8%,-37.3%,3.4%,8.4%
C1=CN2CC=Cc3cc(/C=C/c4ccnc5ccccc45)cc(c32)C1,/,79.4µM*,/,/,?,?
O=C1c2c(O)cc(O)cc2O[C@H](c2ccc(O)c(O)c2)C1O (stereo partly specified),/,/,/,/,/,1.34µM*
O=C(O)CCC(=O)Nc1ccc(Cc2ccc(NC(=O)CCC(=O)O)c(O)c2)cc1O,15.8µM*,?,-9.4%[57.1 µM],-0.2%,-2.2%,-40.7%
Cc1[nH]n(-c2ccccc2)c(=O)c1N=Nc1c(O)cc(S(=O)(=O)N(C)C)c2ccccc12,89.1µM*,30.1%,-4.5%,/,-20.6%,-9.1%
